From PubChem BioAssay AID720566 (Broad Institute, 2013)
Potency and affinity values are given separately.

target: Protein disulfide-isomerase A6 (Homo sapiens) (UniProt Q15084); assay: inhibitors of ERp5-mediated insulin aggregation, dose response, biochemical, turbidity, absorbance 650 nm, cherry-picked samples (AID 720566); settings: Recombinant ERp5 insulin aggregation; series mostly up to 35 µM; activity change, negative = inhibition: at the top concentration;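 note: negative values mean less insulin aggregation so ERp5 inhibition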
Sequence (Q15084 whole entry, looked up): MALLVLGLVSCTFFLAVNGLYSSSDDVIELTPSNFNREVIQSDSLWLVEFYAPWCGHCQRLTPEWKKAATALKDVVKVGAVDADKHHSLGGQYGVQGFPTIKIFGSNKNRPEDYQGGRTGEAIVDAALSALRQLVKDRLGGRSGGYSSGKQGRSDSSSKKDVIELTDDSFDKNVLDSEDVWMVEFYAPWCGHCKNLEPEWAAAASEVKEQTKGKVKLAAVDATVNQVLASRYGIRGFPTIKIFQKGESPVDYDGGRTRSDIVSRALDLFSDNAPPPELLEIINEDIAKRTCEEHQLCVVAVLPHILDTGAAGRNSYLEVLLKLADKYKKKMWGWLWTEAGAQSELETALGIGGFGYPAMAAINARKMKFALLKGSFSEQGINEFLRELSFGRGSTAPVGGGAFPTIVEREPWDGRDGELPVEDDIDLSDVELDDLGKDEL

Activity change, negative = inhibition, inactive:
O=C(C[C@H]1C[C@@H]2c3cc(NC(=O)CC4CC4)ccc3O[C@@H]2[C@@H](CO)O1)NCc1ccc(-c2ccccc2)cc1 -3.76%, C[C@H](CO)N1C[C@H](C)[C@H](CN(C)Cc2cccc(F)c2)Oc2ncc(Br)cc2C1=O 2.02%, COc1ccc2c3c([nH]c2c1)[C@H](CO)N(C(=O)NC(C)C)CC31CN(C(=O)C2CCCC2)C1 -3.95%, COCC#Cc1cnc2c(c1)C(=O)N([C@H](C)CO)C[C@@H](C)[C@H](CN(C)C(=O)NC1CCCC1)O2 -13%, CCC(=O)N(C)C[C@H]1Oc2cc(-c3ccc(C#N)cc3)ccc2S(=O)(=O)N([C@@H](C)CO)C[C@@H]1C -6.46%, COc1ccccc1S(=O)(=O)N1C[C@H](O)COC[C@H]2O[C@@H](CC(=O)O)CC[C@@H]21 1.3%, O=C(C[C@@H]1C[C@H]2c3cc(NC(=O)CC4CC4)ccc3O[C@H]2[C@@H](CO)O1)NCc1ccc(-c2ccccc2)cc1 4.66%, O=C(C[C@H]1C[C@H]2c3cc(NC(=O)CC4CC4)ccc3O[C@H]2[C@@H](CO)O1)NCc1ccc(-c2ccccc2)cc1 -10.3% [at 30 µM], C[C@@H]1CN([C@@H](C)CO)C(=O)c2cc(C#CC3CCCCC3)cnc2O[C@@H]1CN(C)S(=O)(=O)c1ccccc1 -8%, O=C(Cc1ccc(NC(=O)C2CCCN(C(=O)C3CC3)C2)cc1)Nc1cccc(C(=O)N2CCCCC2)c1 (configuration not stated) -9.63%, COCC(=O)N(C)C[C@H]1Oc2cc(C#CC(C)(C)O)ccc2S(=O)(=O)N([C@@H](C)CO)C[C@H]1C -2.23%, C[C@@H]1CN([C@H](C)CO)C(=O)c2cccc(NC(=O)Nc3ccc4c(c3)OCO4)c2O[C@H]1CN(C)Cc1ccc(Oc2ccccc2)cc1 7.45%
